# From PubChem BioAssay AID488969 (Vanderbilt High Throughput Screening Facility, 2010)
# The full ranking holds about 110,000 compounds; the median of “z-score” is about -0.1, and the highest 2% start at about 2. The sample as a whole holds a higher share of the highest values than the screen did. Calls of active or inactive are those of the source.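 Rule for the calls: active = z-score in the third read window above 3 or below -3; inactive = the rest.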
# Target: Metabotropic glutamate receptor 8 (Rattus norvegicus) (UniProt P70579)
# Experiment: mGluR8 Gi/Go-coupled signaling modulation – cell-based, rat, thallium flux, HTS, primary screen (AID 488969)
# Settings: HEK293 rat mGluR8, GIRK (G protein-gated inwardly rectifying potassium channel) thallium flux, FluoZin2; at 10 µM; stronger effect = higher value; submaximal glutamate (EC20) added with thallium
# Chain of Metabotropic glutamate receptor 8 (Rattus norvegicus) (P70579 whole entry, looked up): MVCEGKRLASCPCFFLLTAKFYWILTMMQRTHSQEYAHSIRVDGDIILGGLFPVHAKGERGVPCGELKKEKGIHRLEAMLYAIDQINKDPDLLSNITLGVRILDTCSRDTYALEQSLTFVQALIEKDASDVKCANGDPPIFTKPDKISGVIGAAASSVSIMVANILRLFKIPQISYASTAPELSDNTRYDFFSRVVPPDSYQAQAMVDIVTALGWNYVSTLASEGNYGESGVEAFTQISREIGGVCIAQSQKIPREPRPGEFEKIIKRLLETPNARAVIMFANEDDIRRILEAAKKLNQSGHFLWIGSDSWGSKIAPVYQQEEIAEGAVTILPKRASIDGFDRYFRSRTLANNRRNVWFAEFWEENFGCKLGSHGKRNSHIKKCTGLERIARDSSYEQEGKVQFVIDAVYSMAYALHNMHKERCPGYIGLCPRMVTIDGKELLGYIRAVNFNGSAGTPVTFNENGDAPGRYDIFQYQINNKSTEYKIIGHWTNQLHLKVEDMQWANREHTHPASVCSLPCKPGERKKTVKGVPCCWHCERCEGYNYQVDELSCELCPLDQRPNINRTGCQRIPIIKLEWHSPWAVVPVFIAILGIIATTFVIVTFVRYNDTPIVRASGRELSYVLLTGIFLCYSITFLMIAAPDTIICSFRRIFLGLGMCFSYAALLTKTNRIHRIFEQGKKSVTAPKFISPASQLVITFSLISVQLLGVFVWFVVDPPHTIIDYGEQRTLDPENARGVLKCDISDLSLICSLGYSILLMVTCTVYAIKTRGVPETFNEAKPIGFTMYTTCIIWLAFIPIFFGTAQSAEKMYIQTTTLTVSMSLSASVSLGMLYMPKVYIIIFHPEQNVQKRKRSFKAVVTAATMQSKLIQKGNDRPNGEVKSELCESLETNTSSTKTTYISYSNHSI
row,Structure (SMILES),z-score
1,CC(C)COP(=O)(c1ccc(N(C)C)cc1)C(Nc1ccccc1)c1ccccc1 (stereo not given),-0.803
2,Cc1c(NC(=O)CCC(=O)N2CCCCC2)c(=O)n(-c2ccccc2)n1C,-0.244
3,Cc1cc(C)n2nc(C(=O)OCC(=O)c3cc(C)n(C)c3C)nc2n1,-0.164
4,CCOc1ccc2nc(N3C(=O)/C(=C/c4ccccc4)NC3=S)sc2c1,3.66 (active)
5,Cc1ccc(C)c(NC(=S)NNC(=O)c2ccc(Br)o2)c1,0.537
6,CC(c1ccco1)N(C(=O)c1ccccc1NS(=O)(=O)c1cc([N+](=O)[O-])ccc1Cl)c1ccccn1 (stereo not given),2.18
7,O=C(NC(=S)N1CCN(c2ccc([N+](=O)[O-])cc2)CC1)c1ccc(F)cc1,9.01 (active)
8,COC(=O)CNC(=O)CN1C(=O)N(c2ccc(Cl)cc2)C(N(O)C(=O)Nc2ccc(Cl)cc2)C1(C)C (stereo not given),0.0314
9,Cc1nnc(SCC(=O)N2CCCc3ccccc32)[nH]c1=O,-0.411
10,O=C(NCc1ccccn1)C1CCN(Cc2cnn(-c3ccccc3)c2-n2cccc2)CC1,-0.0285
11,Cc1ccc(NC(=S)N/N=C/c2ccc(OCCC(C)C)cc2)c(C)c1,0.599
12,NC(=O)C1(NC(=O)[C@@H]2CC3(CC(c4cccc(NC(=O)[C@@H]5CCC(=O)N5)c4)=NO3)CN2C(=O)Cc2ccc(C(F)(F)F)cc2)CC1 (stereo not given in full),-0.279
13,O=C(CSc1nc2c(c(C(F)(F)F)n1)CCc1ccccc1-2)NCc1ccccc1,0.257
14,C(=N\N1CCN(Cc2ccccc2)CC1)/c1cccs1,-0.298
15,Cc1ccc(-c2nc3cnccn3c2Nc2c(C)cccc2C)o1,-0.399
16,Cc1ccc(S(=O)(=O)N2CCN(S(=O)(=O)c3ccc(C)cc3)C2)cc1,-0.481
17,N#Cc1ccccc1NC(=O)CNc1ccc(Cl)c(C(F)(F)F)c1,2.38
18,CSc1nc(N2CCOCC2)c2c(c1C#N)CC(C)(C)OC2,2.16
19,COCCSc1ccccc1C(=O)NCc1ccco1,0.383
20,COc1ccc(NC(=O)C(Sc2ccccc2)c2ccccc2)c(OC)c1 (stereo not given),2.25
21,O=C(NC1CCCCC1)C(c1ccc2ncccc2c1)N(Cc1ccc2c(c1)OCO2)C(=O)c1cccs1 (stereo not given),0.00177
22,C=CCn1c(SCn2nnc3ccccc3c2=O)nnc1-c1ccc(Br)cc1,0.482
23,NC(=O)CSc1nc2c(sc3ccccc32)c(=O)n1CCCN1CCOCC1,0.869
24,Cc1onc(-c2c(F)cccc2Cl)c1C(=O)Nc1cccc2nsnc12,2.67
25,c1ccc2c(NC3CCCC3)nnc(NC3CCCC3)c2c1,3.18 (active)

row,Structure (SMILES),z-score
1,CSc1nnc(C2CCCN2)n1C (stereo not given),0.383
2,CCOC(=O)c1c(C)n(C)c2ccc(O)c(CN3CCCCC3)c12,0.782
3,Cc1ccc(C)c(NC(=S)NNC(=O)c2cc3c(s2)CCC(C)C3)c1 (stereo not given),10.3 (active)
4,COc1cc(C(=S)N2CCCC2)ccc1O,0.115
5,Cn1cccc1Cc1nnc(SCC(=O)Nc2ccc(F)cc2)n1-c1ccc(F)cc1,-0.84
6,COC(=O)c1ccccc1NC(=S)NC(=O)COc1ccc(C)cc1,2.28
7,CCOc1ccc(-n2c(Cc3cc(=O)[nH]c(=O)[nH]3)nnc2SC(C)C(=O)OC)cc1 (stereo not given),12.7 (active)
8,CC1CCCN(C(=O)CCCn2c(=S)[nH]c3ccccc3c2=O)C1 (stereo not given),4.5 (active)
9,CS(=O)(=O)N1CCN(c2ccc(NC(=O)c3cccnc3Cl)cc2)CC1,0.393
10,O=C(Nc1nc2ccccc2s1)c1ccc(Cl)s1,1.22
11,O=C(NC(=S)Nc1ccccc1N1CCCCC1)c1cccs1,-0.0387
12,CCc1cccc(CC)c1NC(=O)COC(=O)CCc1cc(OC)c(OC)c(OC)c1,-0.0755
13,O=C1C(=Cc2cccn2-c2ccc(O)cc2)C(=O)c2ccccc21,-0.204
14,O=C(NC(=S)Nc1cccc(NC(=O)c2ccccc2)c1)c1cccc([N+](=O)[O-])c1,-0.0765
15,CCOc1ccc(-n2nnnc2-c2nc3ccccc3s2)cc1,-0.319
16,Cc1ccccc1Nc1nc(N)nc(CSc2nc3ccccc3c(=O)n2C)n1,0.919
17,O=C(COc1ccccc1)NC(=S)N1CCc2ccccc21,10.1 (active)
18,CCCn1cc(NC(=O)C2CC(c3cccc(Br)c3)=NO2)cn1 (stereo not given),-0.352
19,CCn1c(-c2c[nH]c3ccccc23)n[nH]c1=S,-0.0356
20,CC(C)(C)NCCOc1ccc(Br)cc1,-0.0295
21,CC(C)c1onc(C(=O)N2CCCCC2C)c1[N+](=O)[O-] (stereo not given),-0.0403
22,CC1Nc2nc(N(C)C)[nH]c(=O)c2NC1C (stereo not given),0.838
23,CC1CCN(C(=O)C2CCN(S(=O)(=O)c3cccnc3)CC2)CC1,2.03
24,CCCN1CCN(CCCNC(=O)c2cc3c(=O)n(C)c4ccccc4c3n2C)CC1,1.48
25,CCCCNC(=O)C1CCCNC1=O (stereo not given),0.0768

row,Structure (SMILES),z-score
1,O=C(c1cc(-c2ccc(Cl)cc2Cl)on1)N1CCOCC1,-0.321
2,CCC(CC)COC(=O)C(C#N)c1nc2ccccc2nc1N1CCN(CC)CC1 (stereo not given),2.72
3,CCC1CCCCN1S(=O)(=O)c1ccc(C(=O)Nc2nnc(-c3cccs3)o2)cc1 (stereo not given),0.233
4,Fc1ccc(C2NC(=S)NC3=C2N2CCC3CC2)cc1 (stereo not given),-0.0689
5,Cn1c(-c2ccc(-c3ccccc3)cc2)c[nH]c1=S,4.21 (active)
6,CC1CCc2nn(CC(=O)NCCN3CCCCC3C)cc2C1 (stereo not given),0.216
7,CCn1cc(CNC(=O)CCc2ccc(OC)cc2)cn1,0.0492
8,O/N=C/c1cn(-c2ccccc2)nc1-c1ccc2c(c1)OCCO2,-0.458
9,COCCCNC(=O)c1cccc(NC(=O)c2ccccc2)c1,-0.13
10,CC(=O)c1c(C)[nH]c(C(=O)Nc2ccc(Cl)c(S(=O)(=O)N3CCOCC3)c2)c1C,1.6
11,Cc1nc2ccccc2c(=O)n1/N=C/c1ccncc1,-0.171
12,O=C(C1CCN(S(=O)(=O)c2cccnc2)CC1)N1CCN(C2CCCC2)CC1,-0.318
13,O=C(NCc1ccncc1)C(=O)Nc1nc(C23CC4CC(CC(C4)C2)C3)cs1,0.792
14,CC(=O)/C=C(\C)Nc1ccc(-c2cnc(-c3ccccc3)o2)cc1,0.0863
15,O=C(O)c1ccc2c(c1)ncn2C1CCCCCC1,0.321
16,CCCn1nc(-c2ccccc2)c2nc3ccccc3nc21,0.0864
17,CCOC(=O)c1ccc(NC(=S)Nc2ccccc2)cc1,1.7
18,CCOC(=O)C(C)(C)Sc1nc2c(cnn2-c2ccc(Cl)cc2)c(=O)[nH]1,-0.781
19,CC1=CC(C)(C)N(C(=O)CN2C(=O)c3ccccc3C2=O)c2ccc(C)cc21,0.455
20,O=C1CCC(=O)N1OCCCOc1ccc(Br)cc1Cl,0.401
21,COc1ccc(C2c3ccc4ccccc4c3Oc3ncn(Cc4ccco4)c(=N)c32)cc1OC (stereo not given),0.46
22,N=c1n(Cc2ccccc2)c2ccccc2n1CC(O)COc1ccccc1 (stereo not given),0.257
23,Cn1nnnc1SCC(=O)Nc1ccccc1C(=O)NC1CC1,0.311
24,O=C(Nc1cccc(Cl)c1)Nc1ccc(Cl)cn1,0.563
25,C/C(=N\NC(=O)c1cccc(N/N=C(\C)c2ccccc2)c1)c1ccccc1,-0.529
